In publication PMC4336329 (PLoS ONE, 2015):
About 14,000 (4.5%) of roughly 310,000 compounds showed an effect of 50% or more. Effects have a minus sign here. The sample holds strong results, similar compounds and a random draw of the others, so the mix is not that of the screen.

Biological target: human ether-à-go-go-related gene (hERG) potassium channel (human, UniProt Q12809)
Experiment: primary screen, population patch clamp on CHO cells stably expressing hERG; higher = less effect of the substance
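Also: peak tail current of the secondary pulse compared with the same well before compound.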

Sequence of human ether-à-go-go-related gene (hERG) potassium channel (Q12809 whole entry, looked up): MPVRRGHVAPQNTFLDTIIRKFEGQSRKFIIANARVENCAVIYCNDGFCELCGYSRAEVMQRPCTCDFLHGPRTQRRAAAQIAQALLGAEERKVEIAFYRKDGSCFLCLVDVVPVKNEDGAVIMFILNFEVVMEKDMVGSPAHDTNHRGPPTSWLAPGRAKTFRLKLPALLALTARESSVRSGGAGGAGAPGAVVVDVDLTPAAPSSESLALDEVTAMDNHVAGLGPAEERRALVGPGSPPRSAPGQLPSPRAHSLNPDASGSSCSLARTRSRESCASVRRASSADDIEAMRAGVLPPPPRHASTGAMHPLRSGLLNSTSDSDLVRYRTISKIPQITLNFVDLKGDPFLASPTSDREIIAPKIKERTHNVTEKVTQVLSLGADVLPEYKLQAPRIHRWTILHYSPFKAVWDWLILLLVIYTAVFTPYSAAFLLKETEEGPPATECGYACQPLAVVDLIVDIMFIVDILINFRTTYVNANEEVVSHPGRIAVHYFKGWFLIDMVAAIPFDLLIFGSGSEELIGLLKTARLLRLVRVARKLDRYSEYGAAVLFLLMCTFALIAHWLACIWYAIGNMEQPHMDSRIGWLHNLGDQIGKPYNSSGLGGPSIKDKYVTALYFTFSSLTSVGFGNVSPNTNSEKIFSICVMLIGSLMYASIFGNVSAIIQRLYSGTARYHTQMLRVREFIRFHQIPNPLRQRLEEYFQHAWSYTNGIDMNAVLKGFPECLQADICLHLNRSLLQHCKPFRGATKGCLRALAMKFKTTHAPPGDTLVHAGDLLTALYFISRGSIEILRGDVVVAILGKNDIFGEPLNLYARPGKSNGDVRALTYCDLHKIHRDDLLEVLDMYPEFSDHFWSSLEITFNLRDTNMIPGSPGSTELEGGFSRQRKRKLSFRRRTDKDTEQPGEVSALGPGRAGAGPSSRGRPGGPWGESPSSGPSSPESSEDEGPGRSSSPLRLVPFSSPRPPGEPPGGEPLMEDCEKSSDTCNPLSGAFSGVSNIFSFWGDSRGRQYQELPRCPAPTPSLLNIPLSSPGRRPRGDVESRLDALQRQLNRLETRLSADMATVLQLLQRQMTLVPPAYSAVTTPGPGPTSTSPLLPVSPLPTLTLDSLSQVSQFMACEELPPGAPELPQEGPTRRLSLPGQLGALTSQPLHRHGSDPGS

Row | SMILES | hERG current change (%, negative = inhibition) at 10uM
1 | CCc1ccc(NC(=O)CC2C(=O)N(c3ccc(C)cc3)C(=O)N2CCc2ccncc2)cc1 (centres unmarked) | -55.8%
2 | Cc1ccc(-c2cc(C(=O)NCCCn3ccnc3)c3ccccc3n2)s1 | -70.9%
3 | CCc1ccccc1NC(=O)C1CCN(C(=O)N2CCOc3ccccc32)CC1 | 1.77%
4 | O=c1[nH]c2ccccc2n1CCCOc1ccccc1 | 4.34%
5 | Cc1nnc(NC(=O)/C=C/c2ccco2)s1 | 26.3%
6 | CC(C)C[C@H](NC(=O)c1nc[nH]c1C(=O)NCc1ccc(CNC(=O)OC(C)(C)C)cc1)C(=O)OCc1ccccc1 | 2.91%
7 | CCCc1cc(=O)[nH]c(-n2[nH]c3c(c2=O)CCCC3)n1 | 13.9%
8 | COCCNC(=S)NC1CC2CCC(C1)N2Cc1ccccc1 (centres unmarked) | 2.78%
9 | Cc1cc(=O)oc(C)c1C(=O)OCC(=O)c1ccccc1 | -5.02%
10 | O=C(NCCc1c[nH]c2ccccc12)C(=O)NCC(c1ccco1)N1CCN(c2ccc(F)cc2)CC1 (centres unmarked) | 7.65%
11 | O=C(CSc1nnc(NC(=O)c2cccc(F)c2)s1)NC1CCCC1 | 13.9%
12 | COc1cc(OC)c2c(-c3ccccc3)cc(=O)oc2c1C(CCN1CCCC(C)C1)c1ccc2c(c1)OCO2 (centres unmarked) | -48.8%
13 | O=C(/C(=C/c1ccccc1Cl)c1ccccc1)N1CCOCC1 | -3.84%
14 | CCOC(=O)c1cnc2ccc(C)cc2c1NCCN1CCOCC1.Cl | -65.7%
15 | COc1ccc(CCCC(=O)Nc2cc(C)ccc2OC)cc1 | -14.2%
16 | O=C(O)C(=O)O.OC(COC(c1ccc(F)cc1)c1ccc(F)cc1)CN1CCCC1 (centres unmarked) | -70.6%
17 | CCn1c(SCc2ccc(C#N)cc2)nnc1-c1ccc(S(=O)(=O)N2CCCCC2)cc1 | -70.7%
18 | COc1ccccc1NC(=S)N1CC(C)OC(C)C1 (centres unmarked) | 19.5%
19 | COc1ccc(CN2CCNC(=O)C2CC(=O)NC2CCCCCCC2)cc1C (centres unmarked) | 15.8%

Row | SMILES | hERG current change (%, negative = inhibition) at 10uM
20 | COc1ccccc1-c1cc(C(=O)NCCCN2CCOCC2)no1 | -28%
21 | Cc1cccc(C)c1NC(=O)CN1CCc2ccccc2C1 | 8.31%
22 | Cc1cc(-n2c(C)cc(C(=O)COc3ccccc3[N+](=O)[O-])c2C)no1 | -4.91%
23 | COc1cc(OC)c(OC)cc1CN1CCN(c2ccc(F)cc2)CC1 | -68.5%
24 | COc1ccc(NC(=O)C2CCCN(CCCc3ccccc3)C2)cc1OCC(C)C.O=C(O)/C=C/C(=O)O (centres unmarked) | -52.1%
25 | CCCCC(CC(O)COCCC)C(=O)NN (centres unmarked) | 16.1%
26 | CC(C)CCCN1C(Nc2ccccc2)=NC[C@@H]1C | -11.4%
27 | Cc1ccc(C(=O)Nc2ccc3c(c2)nc(CCNC(=O)c2ccco2)n3C)cc1 | 8.06%
28 | O=c1[nH]cccc1-c1nc2ccccc2n1Cc1ccc(F)cc1 | -22.5%
29 | CCc1ccc(N(C(=O)c2csnn2)C(C(=O)NC(C)(C)C)c2cccnc2)cc1 (centres unmarked) | 4.59%
30 | COc1ccc(CCNC(=O)C2CCCN(S(=O)(=O)c3cccc4nonc34)C2)cc1OC (centres unmarked) | 10.5%
31 | CCOC(=O)N1CCN(C(=O)C2CCCN(c3ncnc4c3nc3n4CCCCC3)C2)CC1 (centres unmarked) | -22.9%
32 | O=C(CCCCCCN1C(=O)c2ccccc2C1=O)Nc1nccs1 | 12.2%
33 | CCCC(=O)Nc1c2c(nn1-c1cccc(Cl)c1)CS(=O)(=O)C2 | -53.4%
34 | COc1ccc(-n2ccc3ccccc32)cc1 | 13%
35 | Cc1ccc(C(=O)NC2CCCN(c3ccc(C(F)(F)F)cn3)C2)cn1 (centres unmarked) | -2.75%
36 | O=C(Cn1cc(C(F)(F)F)ccc1=O)N/N=C/c1ccccc1O | -7.65%
37 | O=C(Cn1nc2sc3ccccc3n2c(=O)c1=O)c1cccs1 | 7.63%
38 | OCC1(Cc2cccc(Cl)c2)CCCN(Cc2ccc3cc(F)ccc3n2)C1 (centres unmarked) | -23.8%

Row | SMILES | hERG current change (%, negative = inhibition) at 10uM
39 | CCN1CCc2c(C#N)c(NCc3ccccc3)nc(NCCO)c2C1 | -51.6%
40 | O=c1[nH]c2c(c(=O)[nH]1)CCC2 | 17.7%
41 | O=C(c1ccc(Br)o1)N1CCN(Cc2ccccc2Cl)CC1 | -12.6%
42 | O=C(COc1ccc(Cl)cc1)Nc1ccc2c(c1)nc1n2CCOC1 | -34%
43 | C#CC[N+]1(CC#Cc2ccccc2)CCCC1.[I-] | -1.53%
44 | Cc1ccccc1NC(=O)CCN1CCN(Cc2ccccc2)CC1 | -27.2%
45 | COc1c2ccccc2nc2ccccc12 | 13.3%
46 | O=C(Nc1ncc(S(=O)(=O)c2ccc([N+](=O)[O-])cc2)s1)c1cccnc1 | -2.29%
47 | C[C@]12CCC(OC(=O)CCC(=O)O)CC1=CCC1C2CC[C@]2(C)C(=O)CCC12 (some centres unmarked) | 11.5%
48 | COc1ccc2[nH]c3c(=O)n(/N=C/c4ccc(OC)c(CN5CCCC5)c4)c(C)nc3c2c1 | -45.3%
49 | CC(=O)N1N=C(c2cccc([N+](=O)[O-])c2)OC1c1ccc(Br)cc1 (centres unmarked) | -7.59%
50 | NCCNc1ccc2nnnn2n1 | 38.7%
51 | COC(=O)c1sc(NC(=O)COc2ccc(OC)cc2)nc1C | 6.37%
52 | COc1ccc(Nc2cc(C(=O)NCCCN3CCOCC3)c3ccccc3n2)cc1 | -26.5%
53 | Cc1ccc(-n2c(=O)[nH]c3c(oc4ccccc43)c2=O)cc1 | -0.961%
54 | CNC(=S)N1CCN(c2nc(-c3ccc(Cl)cc3)cs2)CC1 | 14.7%
55 | Cl.O.O=c1c2ccccc2nc2n1CC/C2=C/N1CCN(c2cccc(C(F)(F)F)c2)CC1 | -28%
56 | O=C(NCCCn1ccnc1)C(Cl)(Cl)Cl | -0.517%
